Assay results reported in PubChem BioAssay AID651681 (Broad Institute, 2012).
Active and inactive are the calls of the source.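 Rule for the calls: active = compound with fitted CDK2 half-maximal potency at or below twice its top tested dose; inconclusive = flat curve near 30 to 70% inhibition, or poor fit; inactive = the rest.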

What follows are compounds tested against Cyclin-dependent kinase 2 (Homo sapiens) + Cyclin-A2 (Homo sapiens) (UniProt P20248+P24941) (assay: blockade of human CDK2 kinase activity – biochemical, dry powder, set 3, selectivity assay for Dyrk1A inhibitor project, dose response (AID 651681)). Settings: CDK2/cyclin A ADP-Glo luminescence, histone H1 peptide; series mostly up to 10 µM.
Chain of Cyclin-dependent kinase 2 (Homo sapiens) + Cyclin-A2 (Homo sapiens) (P20248 whole entry, looked up, one chain of several): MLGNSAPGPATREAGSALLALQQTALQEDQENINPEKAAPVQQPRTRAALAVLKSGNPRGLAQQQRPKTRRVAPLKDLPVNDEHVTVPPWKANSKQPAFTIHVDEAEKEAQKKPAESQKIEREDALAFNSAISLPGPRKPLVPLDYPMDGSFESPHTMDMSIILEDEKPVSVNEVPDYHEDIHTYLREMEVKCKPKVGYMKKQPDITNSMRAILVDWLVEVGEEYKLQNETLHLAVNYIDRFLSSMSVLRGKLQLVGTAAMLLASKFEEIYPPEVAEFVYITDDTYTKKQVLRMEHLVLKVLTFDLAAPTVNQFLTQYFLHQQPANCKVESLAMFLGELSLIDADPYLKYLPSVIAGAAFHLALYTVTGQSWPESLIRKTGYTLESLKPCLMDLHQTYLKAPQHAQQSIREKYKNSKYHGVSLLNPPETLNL

outcome, inactive:
CN(CC(=O)Nc1nc2ccc(Cl)cc2s1)S(=O)(=O)c1ccc(Cl)cc1
COc1ccc(NC(=O)C2CCCN(S(=O)(=O)c3cccc4nonc34)C2)cc1 (stereo not drawn)
COc1ccc2nc(NC(=O)C3CCCN(S(=O)(=O)c4cccc5nonc45)C3)sc2c1 (stereo not drawn)
O=C(NCc1ccccc1)c1sc2ccccc2c1Cl
COc1ccc2c(Cl)c(C(=O)NCc3ccccc3)sc2c1
COc1ccc(C2=Nn3c(nnc3-c3cccnc3)SC2)cc1OC
COc1cccc(C2=Nn3c(nnc3-c3ccccc3)SC2)c1
Cc1ccc(S(=O)(=O)N(C)CC(=O)Nc2nc3ccc(Cl)cc3s2)cc1C
COc1ccc(OC)c(C2=Nn3c(nnc3-c3ccccn3)SC2)c1
COc1ccc2nc(NC(=O)C3CCN(S(=O)(=O)c4cccnc4)CC3)sc2c1
COc1ccc2nc(NC(=O)C3CCN(S(=O)(=O)c4cccc5nsnc45)CC3)sc2c1
COc1ccc2nc(NC(=O)C3CCCN(S(=O)(=O)c4cccc5nsnc45)C3)sc2c1 (stereo not drawn)
COc1ccc(CNC(=O)c2sc3ccccc3c2Cl)cc1
O=C(NCc1ccco1)c1sc2ccccc2c1Cl
Cc1cccc2sc(NC(=O)CN(C)S(=O)(=O)c3ccc(Cl)cc3)nc12
COc1ccc(S(=O)(=O)N2CCCC(C(=O)Nc3nc4ccccc4s3)C2)cc1 (stereo not drawn)
Cc1csc(NC(=O)C2CCCN(S(=O)(=O)c3cccc4nonc34)C2)n1 (stereo not drawn)
COc1ccc(OC)c(CNC(=O)c2sc3ccccc3c2Cl)c1
